Compound activity deposited in PubChem by Small Molecule Screening Facility, UW Madison.
The entries come from a sample that favours hits as a whole.
RMI FANCM FP: disruptors of RMI1/RMI2 association with MM2 peptide – biochemical, fluorescence polarization, human, primary screen | FP signal (polarization) at 33 µM | RMI core complex with F-MM2 peptide; stronger effect = lower value | AID 1159607, 2016 | RMI core complex (RMI1/RMI2) binding to FANCM MM2 peptide, human | hit rate 0.58% among 70,000; in the data active means FP signal below about 40
Large screens that a line does not name were inactive; ! = repeats disagree.

COCc1cc(C)nc2oc(C(=O)c3ccccc3)c(N)c12	none
O=C(/C=C/c1cccs1)Nc1nccs1	none
O=C(CCc1ccccc1)N/N=C\c1ccccc1	none
CCCN1CCCc2cc(CCNS(=O)(=O)c3ccc(CC)cc3)ccc21	none
O=C(O)C1CCCN1C(=O)c1cccs1 (stereo not given)	none
CCCN1CCCc2cc(CCNC(=O)OCC)ccc21	RMI FANCM FP 31
CCCN1CCCc2cc(CCNC(=O)c3cccc(OC)c3OC)ccc21	none
N#Cc1cccc(NC(=O)CSc2ccc(Cl)cc2)c1	none
O=C(Cn1ccn(-c2cccc3ccccc23)c(=O)c1=O)NCc1ccco1	none
COc1ccc(C(=O)/C=C/Sc2nc3ccc(C)cc3[nH]2)cc1	none
Cc1ccc(-c2cc(=O)n(CC(=O)Nc3cccnc3)cn2)cc1	none
Cn1nccc1C(=O)Nc1nnc(-c2cc(Cl)sc2Cl)o1	none
COc1ccc(N(C)S(=O)(=O)c2ccsc2-c2nc(-c3cccc(C)c3)no2)cc1Cl	none
COc1cccc(-n2nnc(C(=O)Nc3ccc(C)cc3[N+](=O)[O-])c2C)c1	none
O=C1/C(=C/c2cccnc2)SC(=S)N1c1ccccc1F	none
O=C(NCCc1ccccc1)C(Br)C(Br)c1ccccc1 (stereo not given)	none
CCOc1cc(S(=O)(=O)NCCCn2ccnc2)ccc1Br	none
CCN1CCc2c(sc(NC(=O)CCS(=O)(=O)c3ccc(C)cc3)c2C(N)=O)C1	RMI FANCM FP 34
O=C(Oc1ccc(Br)cc1)c1ccc(Cl)cc1[N+](=O)[O-]	none
COc1ccc(Cl)cc1NC(=O)c1ccc(=O)n(Cc2ccc(F)cc2)n1	none
O=C(COc1ccccc1)N1CCC(c2nnc(C3CC3)s2)CC1	none
COc1cccc(CSc2nc(CC(=O)Nc3ccc(C)c(C)c3)cc(=O)[nH]2)c1	none
O=C(NC1Cc2ccccc2C1)C1CCN(C(=O)OCc2ccccc2)CC1	none
CCC(=O)N1CCCc2ccc(NS(=O)(=O)c3ccc(-c4ccccc4)cc3)cc21	none
O=C(CSc1nc(CC(=O)NC2CC2)cc(=O)[nH]1)NCc1ccccc1Cl	none
O=C(Cn1cnc2c(sc3cccc(F)c32)c1=O)NCCc1ccc(Cl)cc1	none
CCCN1CCCc2cc(CCNC(=O)c3ccccc3OCC)ccc21	RMI FANCM FP 23
CC1CC(C)CN(S(=O)(=O)c2cc3c4c(c2)CCC(=O)N4CCC3)C1 (stereo not given)	none
O=C(CCc1ccc(O)cc1)N/N=C\c1cc(Cl)cc(Cl)c1O	RMI FANCM FP 37
CC(c1ccccc1)N1C(=O)/C(=C\c2cccnc2)SC1=S (stereo not given)	RMI FANCM FP 26
CC1=CC(=NS(=O)(=O)c2cccc([N+](=O)[O-])c2)C=CC1=O	RMI FANCM FP -23
COc1ccc(Cl)cc1C(=O)Nc1ccc2c(c1)OCC(C)(C)C(=O)N2C	none
O=C(NCc1nnc(SCc2ccc(Br)cc2)n1-c1ccc(F)cc1)c1ccco1	none
Nc1ncnc2c1CCC2	none
O=C(N/N=C\c1cccnc1)c1cc(-c2cccs2)[nH]n1	none
O=C(CCc1nc2sc3c(c2c(=O)[nH]1)CCCCC3)N1CCN(c2ccccc2F)CC1	none
Cc1cccc(NC(=O)C(=O)NCCN2CCN(c3ccc(F)cc3)CC2)c1C	none
CCCCc1ccc(NC(=O)c2cc(-c3ccco3)nc3c2c(C)nn3C2CCS(=O)(=O)C2)cc1 (stereo not given)	none
Cc1cccc(C(=O)O)c1O	none
CC(C)N1CCc2c(sc(NC(=O)c3ccn(C)n3)c2C(N)=O)C1	none
O=C1c2cccc(O)c2C(=O)c2c(O)cccc21	RMI FANCM FP 27
O=C(NCCN1CCN(c2ccccc2F)CC1)C(=O)NC1CC1	none
Cc1[nH]c2ccccc2c1C(=O)C(=O)NC(C)C	none
COC(=O)c1c(NC(=O)C(C)C)sc2c1CCN(Cc1ccccc1)C2	none
O=C(Cn1nc(-c2cccs2)ccc1=O)Nc1ccc(F)c(F)c1	none
Cc1cccc(C(=O)NCc2n[nH]c(=S)n2Cc2ccccc2)c1	none
Nc1cc2c3c(c1)CCC(=O)N3CCC2	RMI FANCM FP 21
O=C(Nc1ccccc1C(F)(F)F)N1CCN(c2ccc3nnc(C4CC4)n3n2)CC1	none
C(=NCc1ccccc1)c1ccc2c(c1)OCO2	none
CS(=O)(=O)NNC(=O)CS(=O)(=O)c1ccc(C(F)(F)F)cn1	none
CCOC(=O)c1c(NC(=O)c2cccc([N+](=O)[O-])c2)sc(C)c1-c1ccccc1	none
COc1cccc(CSc2nc(CC(=O)NC3CC3)cc(=O)[nH]2)c1	none
CN(C)c1ccc(/C=C/c2ccncc2)cc1	RMI FANCM FP 25
CCOC(=O)c1cn(C)nc1N	none
O=C(Nc1nc2c(s1)Cc1ccccc1-2)c1nc2ccccc2s1	RMI FANCM FP -62
COc1ccc(N=Nc2cc(C)c(O)c(CN3CCCCC3)c2)cc1	none
